73 molecules from ChEMBL document CHEMBL4513216, “Probing the Open Global Health Chemical Diversity Library for Multistage-Active Starting Points for Next-Generation Antimalarials” (ACS Infect Dis, 2020) can be followed below.

About 8,600 (12%) of roughly 69,000 compounds showed an effect of 50% or more. Many of the other results were omitted from the sample, so strong results are more common in it than they were.

The assay concerns Plasmodium berghei. The assay is described as follows: Screen against P. berghei liver stage (PbLuc), transformed with Luciferase, at 10uM. The following applies: tested at 10 uM. In kind it is functional, HepG2.
Turning to `CCC(=O)N1CCCCC1c1nc(O)c2c(n1)CN(C(=O)C1CC1)CC2` (stereo not drawn), the INHIBITION was 34.65%.
Consider `O=C(NCCn1nc(-n2cncn2)ccc1=O)c1ccsc1`, for which the INHIBITION was determined as 6.12%.
For `CC(CO)NC(=O)c1ccc(NCc2cc(C#N)ccc2F)cc1` (stereo not drawn), the INHIBITION came out at 26.8%.
As for `CC(C)c1nc(CN2CCC(CO)CC2)cs1`, the INHIBITION was 23.4%.
For the molecule `COCC(NC1CCN(CC(C)C)CC1)c1ccnn1C` (stereo not drawn), the INHIBITION is on record as -1.49%.
In the case of `CO[C@H]1CN(Cc2c(C)ccc3ncccc23)CC[C@H]1N` it was -69.3%; in that of `COc1ccc(C(=O)Nc2c(C(=O)N(C)C)nn(C)c2C)cc1`, 61.5%; in that of `CC(C)c1noc(OCC(=O)N2CCCCC2C)n1` (stereo not drawn), -24.9%.
With `CCN(CC)S(=O)(=O)N1CCc2nc(C3CCNCC3)ncc2C1`, the INHIBITION is given as 32.3%.
Turning to `Cc1ncc(CN2CCOC(c3ccc(-c4cnn(C)c4)cn3)C2)s1` (stereo not drawn), the INHIBITION is -6.92%.
With `Cc1cccc(NC2CCN(C(=O)Nc3cccc4[nH]ccc34)CC2)n1`, the INHIBITION was found to be 76.1%.
As to `Cc1ccc(C(=O)N2CCOCC2C(N)=O)c(F)c1` (stereo not drawn), the INHIBITION turned out to be 54.5%.
As for `CN1CCOC(CNC(=O)C2(c3cccc(Cl)c3)CC2)C1` (stereo not drawn), the INHIBITION is 0.348%.
Turning to `CN(Cc1cc(C2CC2)[nH]n1)C(=O)c1cnn2ccn(C)c12`, the INHIBITION is on record as 14.9%.
In the case of `O=S(=O)(CC1CCOCC1)NCc1ccnc(O)c1`, the INHIBITION is 2.82%.
On to `O=C(NCCCn1cccn1)NCC(c1ccco1)N1CCCC1` (stereo not drawn), for which the INHIBITION was found to be -49.5%.
With `Cc1ccc(CNC(C)c2nnc3n2CCCC3)o1` (stereo not drawn) the figure was -4.48%; with `COc1ccc(NC(=O)CCN2CC=C(c3cnn(C)c3)CC2)c(C)c1`, 11.5%; with `CC(C)c1ccc(C(=O)O)cc1S(=O)(=O)Nc1ccc(=O)n(C)c1`, -3.87%.
For `CN(Cc1n[nH]c2c1CCC2)C(=O)c1cccc(CCC(C)(C)O)c1`, the INHIBITION amounted to 68.5%.
With `CC1=Nc2c(c(=O)[nH]n2C(C)C)C(c2cccc(OC(F)F)c2)S1` (stereo not drawn) the figure was -28.4%; with `COCCn1c2c(ccc1=O)CC(NCc1cccnc1OC)CC2` (stereo not drawn), 41.2%.
On to `C=Cn1cc(CN2CCc3nc(-c4cccnc4)nc(O)c3C2)c(C)n1`, for which the INHIBITION turned out to be 1.5%.
Turning to `COC(=O)c1ccc(N2CCN(C(=O)c3cccnc3)C(C)C2)cc1` (stereo not drawn), the INHIBITION was determined as 81.1%.
With `NC(=O)COc1ccc(CNCc2ccc(F)cc2)cc1` the figure was 9.52%; with `Cn1ccc(C(=O)NC2CCC23CCN(CC2CCOCC2)CC3)c1` (stereo not drawn), 12%; with `Cc1cc(NCCO)nc(-c2ccccc2O)n1`, -16%.
For the molecule `N#CCCSc1nnc(Cc2ccccc2F)o1`, the INHIBITION was determined as 20.5%.
Regarding `CC(C)N1[C@H](CN2CCCC2)C[C@@H]2CN(C(=O)c3ccoc3)CC[C@@H]21`, the INHIBITION was 15.9%.
As to `O=C(c1cc(C2CC2)on1)N1C[C@@H]2COC[C@]2(COc2cccnc2)C1`, the INHIBITION is reported as 72%.
As for `O=C1NCCN1C1CCCN(Cc2coc(-c3ccc(F)cc3)n2)C1` (stereo not drawn), the INHIBITION turned out to be 75.2%.
In the case of `CCOc1cccc(NC(=O)c2cc(C)on2)n1`, the INHIBITION is recorded as 44.1%.
In the case of `CCS(=O)(=O)N1CC[C@H]2C(=O)N(Cc3cccnc3)CCO[C@H]2C1`, the INHIBITION is -7.38%.
`Cc1cc(Cc2ccc(S(=O)(=O)N3CCOCC3)cc2)c(=O)[nH]n1`: the INHIBITION is on record as 19.8%.
As for `c1nc2n(c1CN1CCCCC1)CCN(C1CCOC1)CC2` (stereo not drawn), the INHIBITION is reported as -33.9%.
For `COc1ccc(Cc2nc3c([nH]2)CC(C)(C)CNC3=O)cc1OC`, the INHIBITION is reported as 13.9%.
On to `O=C(NCCc1ccccc1)NCC(O)c1cccc(F)c1` (stereo not drawn), for which the INHIBITION was found to be -27%.
Turning to `c1cc(CN2CCc3c(nnn3CC3CC3)C2COCC2CC2)co1` (stereo not drawn), the INHIBITION is listed as 27.4%.
In the case of `COc1ccnc(CN2CCC(O)(c3ccc(C)cn3)CC2)c1OC`, the INHIBITION is given as -23.4%.
With `O=C(CNc1ccc(OC2CCOC2)cc1)NCc1cccs1` (stereo not drawn) the figure was 59.8%; with `COc1ccc(CNC(C)c2cnc3cc(C)nn3c2C)cc1` (stereo not drawn), 28.4%; with `CS(=O)(=O)N1Cc2nc(C(=O)NCc3ccccc3)oc2C1`, 24.6%.
Take `CC1(C)OC(=O)N(CCCC(=O)c2ccc(F)cc2)C1=O`: the INHIBITION came out at -4.12%.
With `CC(=O)N1CCCC1c1cc(N2CCN(CC(C)(C)C)CC2)cc(C)n1` (stereo not drawn), the INHIBITION is recorded as 51.5%.
On to `O=C(NCCN1CCOCC1)C1=NOC2(CCN(Cc3nccs3)C2)C1` (stereo not drawn), for which the INHIBITION turned out to be 41.6%.
`O=C(C1CCOC1)N1CCC2(CC1)CN(Cc1nccs1)CCO2` (stereo not drawn): the INHIBITION stood at 15.9%.
In the case of `CCN1CCN(c2ccccc2NC(=O)NCc2ccon2)CC1` it was 50.4%; in that of `CC(C)Cc1nnc(NCc2ccsc2)o1`, -54.5%.
In the case of `CC(C)Oc1ccc2c(NC(=O)CN(C)C)nn(CC(F)(F)F)c2c1` it was 42.3%.
In the case of `CCS(=O)(=O)N1Cc2c(Cn3ccnc3)nn(C)c2C1` it was 26.5%.
For `C[C@@H]1CN(C(=O)CCN2CCOCC2)CC[C@]1(C)O`, the INHIBITION came to 55%.
`CCOCCNC(=O)c1ccc(OC)cc1I`: the INHIBITION worked out at 14.4%.
With `CCOc1cccc(C(=O)N2CCC(c3n[nH]c(C4CC4)n3)CC2)c1`, the INHIBITION was 11.2%.
As for `Cc1nc2ccc(C(=O)N3CCn4c(nnc4C4CC4)C3)cc2nc1C`, the INHIBITION is reported as 48.6%.
Take `CNS(=O)(=O)c1ccc(CN(C)Cc2nc3ccc(F)cc3[nH]2)cc1`: the INHIBITION was 29%.
Take `Cc1nnc2n1CCN(C(=O)C1CCN(Cc3ccccc3)CC1)C2`: the INHIBITION came out at 35.7%.
For `Cc1ccc(S(=O)(=O)N2CCOCC2C(N)=O)c(F)c1` (stereo not drawn), the INHIBITION is listed as 27.4%.
Regarding `Cn1ccnc1CN1CCC2(CC1)CC(N1CCCC1)c1ccccc12` (stereo not drawn), the INHIBITION is 24.6%.
With `Cc1cc(F)ccc1N1CCCC(NC(=O)CCc2ccncc2)C1` (stereo not drawn) the figure was 29%; with `CC(C)(CNC(=O)c1ccco1)CNC(=O)c1ccco1`, -18.9%.
As for `O=C(CCC1CCCC1)N1CCC(c2ncc3c(n2)CCNC3)CC1`, the INHIBITION came to 73.4%.
As for `COc1ccccc1N1CCN(C(=O)Cn2nc(C)c(Cl)c2C)CC1`, the INHIBITION turned out to be -29.2%.
With `Cc1ncc(CN(C)CCO)c2cc(C(=O)c3ccc(Br)cc3)oc12` the figure was 36.8%; with `Cc1ncoc1C(=O)N1CCCC(c2ccc3c(N)nn(C)c3n2)C1` (stereo not drawn), 5.2%.
Regarding `Cc1ncc(CNC2CCc3nc(C(C)C)nn3C2)s1` (stereo not drawn), the INHIBITION is 24.7%.
On to `Cn1ccc(C(=O)N2CCC3(CC2)CC(Nc2cnccn2)CO3)n1` (stereo not drawn), for which the INHIBITION is listed as -4.26%.
In the case of `Cc1cc(C(=O)N2CCCC2c2noc(C)n2)[nH]n1` (stereo not drawn) it was 38.5%; in that of `CCNC(=O)N1CCC(NC(=O)NCCc2cc(F)cc(F)c2)C1` (stereo not drawn), 57.3%.
With `COc1ccc(F)c(CN(CCCn2ccnc2)Cc2ccc(C)s2)c1`, the INHIBITION stood at 86.9%.
With `O=C(NCCc1ccco1)Nc1cc(C(F)(F)F)c[nH]c1=O` the figure was 4.8%; with `CC(NCc1ccc(Cl)o1)c1nnc2n1CCCC2` (stereo not drawn), 15.1%; with `CC(C)c1nc(C2CCCN(C(=O)c3ccc(N(C)C)nn3)C2)no1` (stereo not drawn), 30.3%.
As for `CCSc1nc2ccccc2c(=O)n1OCC(=O)OC`, the INHIBITION was 60.8%.
